# Experimental data as given in PubChem BioAssay (NCI).
# Compounds without any hit were thinned out: in the full panel of roughly 79,000, 15% have a hit. A number with no mark means an inactive call. Cut-off read from the data, not from the text of the source: active = growth inhibition above about 70%; inactive = the rest. *1 amine or outer side, *2 acyl side, *3 side chain or, on linkers, in order; H or OH if unused. Where a SMILES comes first, the peptide text is derived from it. Bridges are numbered along the chain shown (N, C = ends). [ ]: non-standard residue; d: D form. The star is where a group is joined. ξ: configuration not given here. X16 = CC(C)C(C)C(C(=O)[*:2])N(C)[*:1]; Picolinoyl(3-OH) = O=C(c1ncccc1O)*; NMePhg = CN[CH](C(=O)O)c1ccccc1; Hyp = O=C(O)[CH]1C[CH](O)CN1; Cbz = O=C(OCc1ccccc1)*; Boc = CC(C)(C)OC(=O)*; ξNva = CCCC(N)C(=O)O; Sar = CNCC(=O)O
# Assay: NCI Yeast Anticancer Drug Screen. Data for the cln2 rad14 strain (AID 165);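 note: 0% = growth equal to vehicle treated cultures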
# Settings: S. cerevisiae cln2 rad14 strain, at 50.0 µM, hits give high values
# Procedure, shortened: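 Relative to vehicle controls, growth inhibition of compound-treated cln2 rad14 yeast was recorded.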
row,SMILES,growth inhibition [%]
1,O=C(O)CCCCCC1=CCCCC1,19.2
2,O=C(N/N=C\c1cccc2c([N+](=O)[O-])cccc12)Nc1ccccc1,2.6
3,O=C(N/N=C/c1ccccc1)c1c(F)c(F)c(F)c(F)c1F,12.2
4,CCOC(=O)C(CC(C)C)NC(=O)C(Cc1ccccc1)NC(=O)CNC(=O)OC(C)(C)C (stereo not drawn) (Boc-Gly-Phe-Leu-OEt; configuration not given here),-11.7
5,Cc1cc(C)[n+](C)c2cc3ccccc3cc12,44.2
6,CCN(CC)CCCC(C)Nc1ccnc2ccc3nn(C)nc3c12 (stereo not given),2.25
7,O=C(O)CSc1cc(Br)c(Br)cc1C(=O)O,9.5
8,Cc1ccc(S(=O)(=O)Oc2nc3nc4ccccc4nc3nc2OS(=O)(=O)c2ccc(C)cc2)cc1,-10.5
9,CC(c1ccccc1)n1cnc2c(=S)nc[nH]c21 (stereo not given),3.35
10,CCN(CC)CC[n+]1ccc2c(C)c3[nH]c4ccccc4c3c(C)c2c1,3.3
11,Cc1ccc(S(=O)(=O)c2c(N)c3nccn3c3nc4ccccc4nc23)cc1,-38.8
12,Cc1nc2c(o1)C(=O)c1ccccc1C2=Nc1ccc(N2CCOCC2)cc1,-1.15
13,CC(C)(C)n1c(=O)[nH]c(=O)n1C(C)(C)C,1.9
14,NS(=O)(=O)c1ccc(C(=O)O)s1,-11
15,CCOC(=O)COc1cc2c(cc1C(C)c1cc(OC)c(OC)c(OC)c1)OCO2 (stereo not given),18.1
16,Cc1ccccc1CCOC(=O)c1cc([N+](=O)[O-])cc([N+](=O)[O-])c1,4.1
17,CCCCCCCC/C=C\CCCCCCCC(=O)OC,-32.1
18,CN(N=O)C(N)=NC(=O)c1ccccc1,-20.6
19,O=C(Nc1ccccc1)c1ccc2ccccc2n1,-10.1
20,Oc1ccc(C2=NNC(c3ccc(O)cc3)=NN2)cc1,21.1

row,SMILES,growth inhibition [%]
1,COc1ccc(-c2cc(=O)c3ccc(C)nc3[nH]2)cc1,-20.7
2,CCNC(=O)OCCN1C(=O)C2C3CCC(O3)C2C1=O (stereo not given),3.35
3,CCCC(NC(=O)OCc1ccccc1)C(=O)NCC(=O)NCC(=O)OC (stereo not drawn) (Cbz-[ξNva]-Gly-Gly-OMe),30.9
4,Cc1c(Cl)cccc1NC(=O)c1c(Cl)c(Cl)c(Cl)c(Cl)c1C(=O)O,-31.7
5,COc1cc(C(=O)NNC(=O)C2CCC(=O)N2Cc2ccccc2)cc(OC)c1OC (stereo not given),-4.45
6,Cc1cccc(C)c1NC(=O)C(=O)CC(=O)c1sc(Nc2c(C)cccc2C)nc1C,-22.9
7,CNCC(O)(C(=O)O)C(=O)O,6.05
8,CC(C)CC1NC(=O)C(NC(=O)c2ncccc2O)C(C)OC(=O)C(c2ccccc2)N(C)C(=O)C(C)NC(=O)C(C(C)C(C)C)N(C)C(=O)CN(C)C(=O)C2CC(O)CN2C1=O (stereo not given) ({Picolinoyl(3-OH)}-TL[Hyp][Sar][X16]A[NMePhg]; ester 1-C; configuration not given here),3
9,N#CC1=C(O)NC(O)=C(C#N)C12C(=O)Nc1ccccc12,3.15
10,COc1ccc2c(c1)C(O)C(NCc1ccccc1)C2 (stereo not given),-9.9
11,O=C(O)C(=O)NCc1cnccn1,-29.6
12,O=S(=O)(O)CCc1ccccc1,-7.5
13,CCOc1ccc(C(C)c2cc3c(cc2OC)OCO3)cc1 (stereo not given),-1.55
14,Nc1nc2[nH]c(=O)cnc2c(=O)[nH]1,-0.1
15,CC(=O)/C(=C\c1ccc([N+](=O)[O-])o1)C(=O)CCN(C)C,22.9
16,NC(N)=N/N=C/c1c(Cl)nc2sccn12,-30.3
17,O=C(NNC(O)C(F)(F)F)c1ccccc1 (stereo not given),-35.2
18,CCOC(=O)C1CCN(S(=O)(=O)c2ccccc2)CC1,-38.1
19,CN(C)C(=S)/N=c1\ssc(=S)n1Cc1cccs1,6.75
20,CCOC(=N)CC(=O)Nc1ccccc1CC,4.05

# Assay: NCI Yeast Anticancer Drug Screen. Data for the bub3 strain (AID 167)
# Settings: S. cerevisiae bub3 mutant strain, at 50.0 µM, hits give high values
# Procedure, shortened: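 Whole-cell yeast assay. The mutant strain was incubated with compounds, and growth inhibition was determined by comparison with vehicle-treated cells.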
row,SMILES,growth inhibition [%]
1,O=C(O)CCCCCC1=CCCCC1,24.6
2,O=C(N/N=C\c1cccc2c([N+](=O)[O-])cccc12)Nc1ccccc1,-16.6
3,O=C(N/N=C/c1ccccc1)c1c(F)c(F)c(F)c(F)c1F,0.6
4,CCOC(=O)C(CC(C)C)NC(=O)C(Cc1ccccc1)NC(=O)CNC(=O)OC(C)(C)C (stereo not drawn) (Boc-Gly-Phe-Leu-OEt; configuration not given here),7.2
5,Cc1cc(C)[n+](C)c2cc3ccccc3cc12,-8.55
6,CCN(CC)CCCC(C)Nc1ccnc2ccc3nn(C)nc3c12 (stereo not given),-14
7,O=C(O)CSc1cc(Br)c(Br)cc1C(=O)O,9.8
8,Cc1ccc(S(=O)(=O)Oc2nc3nc4ccccc4nc3nc2OS(=O)(=O)c2ccc(C)cc2)cc1,3.5
9,CC(c1ccccc1)n1cnc2c(=S)nc[nH]c21 (stereo not given),-5.85
10,CCN(CC)CC[n+]1ccc2c(C)c3[nH]c4ccccc4c3c(C)c2c1,31.3
11,Cc1ccc(S(=O)(=O)c2c(N)c3nccn3c3nc4ccccc4nc23)cc1,-62.1
12,Cc1nc2c(o1)C(=O)c1ccccc1C2=Nc1ccc(N2CCOCC2)cc1,11.9
13,CC(C)(C)n1c(=O)[nH]c(=O)n1C(C)(C)C,-32.8
14,NS(=O)(=O)c1ccc(C(=O)O)s1,11.6
15,CCOC(=O)COc1cc2c(cc1C(C)c1cc(OC)c(OC)c(OC)c1)OCO2 (stereo not given),34
16,Cc1ccccc1CCOC(=O)c1cc([N+](=O)[O-])cc([N+](=O)[O-])c1,5.45
17,CCCCCCCC/C=C\CCCCCCCC(=O)OC,44
18,CN(N=O)C(N)=NC(=O)c1ccccc1,-16.1
19,O=C(Nc1ccccc1)c1ccc2ccccc2n1,10.6
20,Oc1ccc(C2=NNC(c3ccc(O)cc3)=NN2)cc1,12.8

row,SMILES,growth inhibition [%]
1,COc1ccc(-c2cc(=O)c3ccc(C)nc3[nH]2)cc1,-16.1
2,CCNC(=O)OCCN1C(=O)C2C3CCC(O3)C2C1=O (stereo not given),8.5
3,CCCC(NC(=O)OCc1ccccc1)C(=O)NCC(=O)NCC(=O)OC (stereo not drawn) (Cbz-[ξNva]-Gly-Gly-OMe),0.5
4,Cc1c(Cl)cccc1NC(=O)c1c(Cl)c(Cl)c(Cl)c(Cl)c1C(=O)O,0.85
5,COc1cc(C(=O)NNC(=O)C2CCC(=O)N2Cc2ccccc2)cc(OC)c1OC (stereo not given),-1.75
6,Cc1cccc(C)c1NC(=O)C(=O)CC(=O)c1sc(Nc2c(C)cccc2C)nc1C,16.6
7,CNCC(O)(C(=O)O)C(=O)O,-29.1
8,CC(C)CC1NC(=O)C(NC(=O)c2ncccc2O)C(C)OC(=O)C(c2ccccc2)N(C)C(=O)C(C)NC(=O)C(C(C)C(C)C)N(C)C(=O)CN(C)C(=O)C2CC(O)CN2C1=O (stereo not given) ({Picolinoyl(3-OH)}-TL[Hyp][Sar][X16]A[NMePhg]; ester 1-C; configuration not given here),-10.9
9,N#CC1=C(O)NC(O)=C(C#N)C12C(=O)Nc1ccccc12,13.2
10,COc1ccc2c(c1)C(O)C(NCc1ccccc1)C2 (stereo not given),8.5
11,O=C(O)C(=O)NCc1cnccn1,11.9
12,O=S(=O)(O)CCc1ccccc1,-21.1
13,CCOc1ccc(C(C)c2cc3c(cc2OC)OCO3)cc1 (stereo not given),27.5
14,Nc1nc2[nH]c(=O)cnc2c(=O)[nH]1,-27.5
15,CC(=O)/C(=C\c1ccc([N+](=O)[O-])o1)C(=O)CCN(C)C,39.5
16,NC(N)=N/N=C/c1c(Cl)nc2sccn12,-8.8
17,O=C(NNC(O)C(F)(F)F)c1ccccc1 (stereo not given),11.2
18,CCOC(=O)C1CCN(S(=O)(=O)c2ccccc2)CC1,18.6
19,CN(C)C(=S)/N=c1\ssc(=S)n1Cc1cccs1,-9.4
20,CCOC(=N)CC(=O)Nc1ccccc1CC,12.1
